We go through 65 compounds from PubChem BioAssay AID652031 (The Scripps Research Institute Molecular Screening Center, 2013).

Structures are written as SMILES. In all, about 16,000 compounds went through this assay and about 70 (0.4%) were called active. Cut-off read from the data, not from the text of the source: active = inhibition above about 50%; inactive = the rest. What follows is part of a selection rich in actives, with near analogues and random picks from the rest.

Sequence of Kappa-type opioid receptor (Homo sapiens) (P41145 whole entry, looked up): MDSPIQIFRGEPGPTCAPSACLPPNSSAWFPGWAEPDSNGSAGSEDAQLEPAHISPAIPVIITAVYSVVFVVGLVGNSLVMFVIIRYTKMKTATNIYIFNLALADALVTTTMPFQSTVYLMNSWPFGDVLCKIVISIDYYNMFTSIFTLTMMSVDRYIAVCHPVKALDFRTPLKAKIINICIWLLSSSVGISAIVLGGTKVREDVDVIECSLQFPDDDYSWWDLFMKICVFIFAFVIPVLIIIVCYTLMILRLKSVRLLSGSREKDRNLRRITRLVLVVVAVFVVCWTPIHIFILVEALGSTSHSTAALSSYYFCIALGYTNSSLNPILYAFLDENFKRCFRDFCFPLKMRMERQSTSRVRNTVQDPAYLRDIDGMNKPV

This assay addresses Kappa-type opioid receptor (Homo sapiens) (UniProt P41145). Briefly: antagonists of human kappa opioid receptor OPRK1, Maybridge library (AID 652031). The conditions noted are these: OPRK1 cells, antagonist mode, fluorescence readout; at 9 µM; active compounds read high.
With `COc1cc(OC)nc(/N=C/c2nc(-c3ccccc3)oc2O)n1`, the inhibition was 5.7% (inactive).
Turning to `CN(C)C(=S)Nc1ccc(Br)cc1Cl`, the inhibition was 12.1% (inactive).
Then `CC(C)(C)C(=O)Nc1c(Br)c(C2CC2)nn1-c1ccccc1`, with 4.1% (inactive); and `O=C(N/N=C/c1ccc(Cl)cc1Cl)/C(=C/c1cccs1)NC(=O)c1ccccc1`, with 11.5% (inactive); and `Cc1ccccc1C(=O)NNC(=O)c1ccccc1C1=NCCCN1`, with -4.3% (inactive).
With `FC(F)(F)c1cnc(NN=C2CCSCC2)c(Cl)c1` the figure was -7.6% (inactive); with `CSc1sc(C(=O)Nc2cccc(Cl)c2)c(-c2cccs2)c1C#N`, 5.9% (inactive); with `O=C(OCc1ccco1)c1cnc(Nc2ccc(OC(F)(F)F)cc2)nc1C(F)(F)F`, 17.4% (inactive).
Then `N#CCc1ccc(NC(=O)c2ccccc2C(=O)Nc2ccc(CC#N)cc2)cc1`, with 20.8% (inactive); and `O=C1C(Cl)=C(Oc2cc(Cl)c(Cl)cc2Cl)C(=O)c2ccccc21`, with 21.4% (inactive).
As for `N#CCc1ccc(OC(=O)c2cccnc2)cc1`, the inhibition is -6.4% (inactive).
Then `Cc1ccc(/C=c2\sc3nc4ccccc4n3c2=O)o1`, with 53.6% (active).
Then `N#Cc1cccnc1NNC(=O)Nc1ccc(OCc2ccccc2)cc1`, with 13.7% (inactive); and `c1ccc(-n2cccc2)c(N2CCCCC2)c1`, with -9.4% (inactive); and `N#Cc1ccc(OS(=O)(=O)c2cc(C(F)(F)F)cc(C(F)(F)F)c2)cc1`, with -5.9% (inactive).
Then `CCCS(=O)(=O)c1csc(C(=O)OC)c1N/N=C/c1cccs1`, with -24.1% (inactive); and `N#Cc1c(-c2ccccc2)c(-c2ccccc2)n[nH]c1=O`, with 20% (inactive).
On to `CC1(C)CC(=O)C(N=Nc2c(F)cccc2F)=C(O)C1`, for which the inhibition is -7.3% (inactive).
With `Oc1ccccc1C=NCCCN=Cc1ccccc1O` the figure was -15.8% (inactive); with `CCN(CCN1C(=O)CCC1=O)c1cccc(NC(C)=O)c1`, -3.7% (inactive); with `O=C(CSC1=NCCc2ccccc21)Nc1ccc(F)cc1F`, -6.1% (inactive).
Then `O=C(NNC(=S)Nc1ccc(S(=O)(=O)N2CCCCC2)cc1)c1ccncc1`, with 6% (inactive); and `Cc1ccc(S(=O)(=O)NC(=O)NNc2ncnc3scc(-c4ccccc4)c23)cc1`, with -34.5% (inactive); and `CN(n1cnc2ccccc2c1=O)S(=O)(=O)c1cc(Cl)sc1Cl`, with 4.5% (inactive).
Then `CC(=O)Nc1ccc(/C(N)=N/O)cc1`, with 9.1% (inactive).
For the compound `CN(C)c1cccc2c1c(NC(=O)Nc1ccc(OCc3ccccc3)cc1)nn2C`, the inhibition is 60.6% (active).
With `COC(=O)c1cnc(N2CCCN(C(=O)C3COc4ccccc4O3)CC2)nc1C(F)(F)F` (stereo not given) the figure was -8.4% (inactive); with `CCc1cnc(NS(=O)(=O)c2cc(Cl)sc2Cl)nc1-c1c(F)cccc1F`, 1.8% (inactive); with `COC(=O)c1ccccc1N(C)C(=O)c1cc(OC)c(OC)c(OC)c1`, 2.6% (inactive).
With `O=C(Nc1ccc(I)cc1Cl)C(=S)NCc1cccs1` the figure was -3.3% (inactive); with `CCOC(=O)Cc1nc(N)ncc1C(=O)OCC`, 17.3% (inactive); with `S=C(Nc1cccnc1)N1CCCN(Cc2ccc(Cl)cc2Cl)CC1`, 4.7% (inactive).
With `O=c1cc(-c2ccccc2)sc2ccc(Cl)cc12` the figure was -5.7% (inactive); with `Nc1ccccc1SC(C[N+](=O)[O-])c1ccccc1` (stereo not given), 10.6% (inactive); with `CCCCCCCN=C(C)c1ccccc1O`, -21.6% (inactive).
On to `O=c1cc(-c2ccccc2)cc(-c2ccccc2)o1`, for which the inhibition was -11.3% (inactive).
Regarding `O=[N+]([O-])c1ccc2ncccc2c1-n1cccc1`, the inhibition is -23.5% (inactive).
With `CCCN(CCC)S(=O)(=O)c1ccc(C(=O)NNC(=O)c2cc(OC)c(OC)c(OC)c2)cc1` the figure was -2.1% (inactive).
Then `CN(C)NC(=O)c1csnc1-c1c(Cl)cccc1Cl`, with 36.6% (inactive); and `Clc1cncc(Cl)c1N/N=C/C1CC2C=CC1C2` (stereo not given), with 1.3% (inactive); and `CC(C)(C)c1cc(C(=O)/C=C2/NC(=O)CS2)no1`, with 6.7% (inactive).
Then `N#Cc1cc([N+](=O)[O-])c(N2CCCC2)cc1N1CCCC1`, with -4.1% (inactive).
Consider `CCOC(=O)CNC(=O)c1ccc(-c2cccc([N+](=O)[O-])c2)o1`, for which the inhibition was 9.9% (inactive).
Then `COc1ccc(/C(C)=N/Nc2c([N+](=O)[O-])cc(C(F)(F)F)cc2[N+](=O)[O-])cc1CC#N`, with -23.7% (inactive); and `O=C(c1ccc(F)cc1)C1CCN(Cc2cn[nH]c2-c2ccccc2)CC1`, with -2.9% (inactive).
Then `Cn1cccc1CNC(=O)c1cc(F)cc2c1OCOC2`, with 11.7% (inactive); and `CCOC(=O)COc1cccc2c(C)cc(=O)oc12`, with -1.5% (inactive).
With `O=C(NC(=O)C1CCN(c2ncccc2[N+](=O)[O-])CC1)Nc1ccc(Cl)cc1` the figure was -2% (inactive).
For `NC(=O)C1CCN(CC(O)COc2ccc(Cl)c(Cl)c2)CC1` (stereo not given), the inhibition is -8.2% (inactive).
Then `Cc1nc(C(F)(F)F)ccc1C(=O)NCCNc1ncccc1C(F)(F)F`, with -36.9% (inactive); and `O=C(CN1CCOCC1)NNC(=O)c1cccs1`, with 9.5% (inactive).
Turning to `O=[N+]([O-])c1ccc(N2CCSCC2)cc1O`, the inhibition is 3.6% (inactive).
Turning to `CC(C)n1c(SCC(=O)c2cccc([N+](=O)[O-])c2)nc2cc(C(F)(F)F)ccc21`, the inhibition was -1.6% (inactive).
Then `O=C(Nc1ccccc1)N1CCN(Cc2ccccc2)CC1`, with 8.5% (inactive).
Then `CSc1nc(N/C=C(\C#N)C(=O)c2cccs2)n2nc(C)cc2n1`, with 9.3% (inactive); and `COc1c(/C(N)=N/O)cc(C)c2c1CCC2`, with -7.6% (inactive); and `CO/N=C(/C)c1ccc2c(c1)CCO2`, with 10.8% (inactive).
Then `O=C(Nc1ccccc1C(=O)NC1CCSC1)c1cccc(Cl)c1` (stereo not given), with -15% (inactive); and `Cc1ccc(NC(C(=O)O)c2ccccc2)cc1` (stereo not given), with -11.7% (inactive); and `C=CCn1c(SCC(=O)Nc2nnc(-c3cccs3)s2)nnc1-c1ccco1`, with 8.8% (inactive).
Consider `COc1ccc2c(OC(C)=O)coc2c1`, for which the inhibition is -6.7% (inactive).
With `CS/C(=N/S(=O)(=O)c1c(C)noc1C)NNC(=O)Nc1ccc(Cl)cc1` the figure was 1.3% (inactive).
With `Cn1c(=O)c2c(ncn2Cc2nnc(-c3ccccc3)o2)n(C)c1=O` the figure was -5.9% (inactive); with `N#Cc1ccc(Oc2ccc(Cl)cc2)c([N+](=O)[O-])c1`, 5.4% (inactive); with `CCOCCOCCN(CC)c1ccc(N=Nc2c(C#N)cc([N+](=O)[O-])cc2C#N)c(NC(C)=O)c1`, -11.4% (inactive).

One may read the inhibition as the drop in the measured response relative to a control, in per cent.
